Data as given in PubChem BioAssay (NCATS).
Records with an inconclusive call do not appear. Activity calls are given as the source filed them. Unless noted, calls come from the whole dose curve; as a rule, active = well fitted curve in the direction sought with a large enough effect; inconclusive = small, poorly fitted or top-dose-only effect, or another doubt; inactive = no such curve, though single readings can be large; an effect the other way counts as inactive or inconclusive.

Tests used:
[1] = qHTS drug screen for cell cycle checkpoint inhibitors in PARPi-resistant BRCA-mutant ovarian cancer cell lines. (AID 1963452; calls by dose curve); conditions: PEO1/OlaR viability, CellTiter-Glo luminescence, 96 h, stronger effect = lower value
Method in brief: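 PEO1, PEO4 and PEO1/OlaR ovarian cancer cells, 600 per well, exposed 96 h at 37C to a dilution series. Viability read by CellTiter-Glo luminescence, normalized to DMSO and empty wells; activity summarized as Z-AUC.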

[2] = qHTS profiling for inhibitors of Plasmodium falciparum proliferation (AID 504749); note: nearly all actives have a fitted effect of over 60% in size; note: potency is the fitted concentration of half-maximal effect;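 for activity, negative = inhibition: 0% = DMSO vehicle and full inhibition = artemisinin control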; conditions: P. falciparum in erythrocytes, SYBR Green DNA, 72 h
Method in brief: (§1)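 Fluorescence of SYBR Green-bound parasite DNA, read at 485/535 nm, served as the growth measure. Infected erythrocytes were cultured with compound 72 h; artemisinin (0.29 uM) and DMSO wells defined the normalization range.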

3D7 = assay: as above; conditions: P. falciparum in erythrocytes, SYBR Green DNA, 72 h; series mostly up to 28.7 µM
Method in brief: as §1

7G8 = assay: as above; conditions: P. falciparum in erythrocytes, SYBR Green DNA, 72 h; series mostly up to 28.7 µM
Method in brief: as §1

AA1029 = assay: as above; conditions: P. falciparum in erythrocytes, SYBR Green DNA, 72 h; series mostly up to 28.7 µM
Method in brief: as §1

AS120 = assay: as above; conditions: P. falciparum in erythrocytes, SYBR Green DNA, 72 h; series mostly up to 28.7 µM
Method in brief: as §1

ATS189 = assay: as above; conditions: P. falciparum in erythrocytes, SYBR Green DNA, 72 h; series mostly up to 28.7 µM
Method in brief: as §1

ATS95 = assay: as above; conditions: P. falciparum in erythrocytes, SYBR Green DNA, 72 h; series mostly up to 28.7 µM
Method in brief: as §1

C2A = assay: as above; conditions: P. falciparum in erythrocytes, SYBR Green DNA, 72 h; series mostly up to 28.7 µM
Method in brief: as §1

CP185 = assay: as above; conditions: P. falciparum in erythrocytes, SYBR Green DNA, 72 h; series mostly up to 28.7 µM
Method in brief: as §1

CP191 = assay: as above; conditions: P. falciparum in erythrocytes, SYBR Green DNA, 72 h; series mostly up to 28.7 µM
Method in brief: as §1

CP192 = assay: as above; conditions: P. falciparum in erythrocytes, SYBR Green DNA, 72 h; series mostly up to 28.7 µM
Method in brief: as §1

CP194 = assay: as above; conditions: P. falciparum in erythrocytes, SYBR Green DNA, 72 h; series mostly up to 28.7 µM
Method in brief: as §1

[3] = KB-3-1 P-gp reporter qHTS against the NCATS DSHEA and TCM libraries (AID 1919975); conditions: KB-3-1 parental cells, CellTiter-Glo luminescence viability, 72 h; series mostly up to 26.1 µM; note: 0% is about no effect
Method in brief: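 Parental KB-3-1 human cervical adenocarcinoma cells (500 cells/well, DMEM + 10% FBS) were treated with substances for ~72 h at 37C; viability was read by CellTiter-Glo luminescence.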

[4] = qHTS Counterscreen for compound interference against the NCATS DSHEA and TCM libraries (AID 1919978); conditions: firefly luciferase detection reagent interference, luminescence; note: % of control where 0% means no effect
Method in brief: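 D-luciferin (1 uM final) or 100 mM potassium phosphate buffer alone was preincubated 15 min at RT with compounds (19.5 nM to 39.8 uM final). Luciferin detection reagent was then added and luminescence read after 30 min at RT.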

[5] = Dual reporter qHTS for agonist of Pregnane X Receptor (hPXR) against the NCATS DSHEA and TCM libraries: Fluorescence readout (AID 1920058); conditions: PXR dual reporter cells; series mostly up to 40 µM; note: 0% is about no effect
Method in brief: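 In this qHTS counter-read, reporter-bearing HepG2 cells in charcoal-stripped serum received substances for approximately 24 h before viability was assessed fluorometrically with CellTiter-Fluor.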

[6] = target: Nuclear receptor subfamily 1 group I member 2 (Homo sapiens) (UniProt O75469); assay: Dual reporter qHTS for agonist of Pregnane X Receptor (hPXR) against the NCATS DSHEA and TCM libraries: Luminescence readout (AID 1920059); conditions: hPXR dual reporter cells, luciferase luminescence agonist; series mostly up to 40 µM; note: 0% is about no effect
Method in brief: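 hPXR-LucHepG2 cells in phenol red-free DMEM with 5% charcoal-stripped FBS, 2000 cells/well, attached 5 h, then exposed 24 h at 37C to compounds; rifampicin as positive agonist control (2.8 nM–92 uM). Luciferase luminescence read.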

[7] = Dual reporter qHTS for antagonist of Pregnane X Receptor (hPXR) against the NCATS DSHEA and TCM libraries: Fluorescence Readout (AID 1920061); conditions: PXR dual reporter cells, antagonist mode; series mostly up to 40 µM; note: 0% is about no effect
Method in brief: (§2)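 Rifampicin-stimulated (2 uM final) hPXR-luciferase HepG2 cells were treated for 24 h with DSNP/TCM substances. Viability came from CellTiter-Fluor fluorescence, reporter activity from ONE-Glo luminescence.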

[8] = target: Nuclear receptor subfamily 1 group I member 2 (Homo sapiens) (UniProt O75469); assay: Dual reporter qHTS for antagonist of Pregnane X Receptor (hPXR) against the NCATS DSHEA and TCM libraries: Luminescence Readout (AID 1920060); conditions: hPXR dual reporter cells, luciferase luminescence, antagonist mode; series mostly up to 40 µM; note: 0% is about no effect
Method in brief: as §2

[9] = target: Cytochrome P450 1A2 (Homo sapiens) (UniProt P05177); assay: qHTS for inhibitors of CYPIA2 against the NCATS DSHEA and TCM libraries (AID 1919976); conditions: recombinant CYP1A2 enzyme activity, luminescence; series mostly up to 37 µM;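 note: light from luciferin formed by CYP1A2 from a pro-luciferin substrate; % is set by controls: 0 for no effect and ±100 for the full control effect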
Method in brief: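 Furafylline served as the plate control. Compounds met CYP1A2 and pro-luciferin substrate 15 min before NADPH regeneration solution (1x) was added; after 30-45 min at RT, P450-Glo reagent was added for 30 min and luminescence was measured.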

[10] = measured here: PEO1 parental Z-AUC
[11] = at 28.7 µM (top of the series), parasite line A
[12] = at 28.7 µM (top of the series), parasite line B

Nuclear receptor subfamily 1 group I member 2 (Homo sapiens), sequence (O75469 whole entry, looked up): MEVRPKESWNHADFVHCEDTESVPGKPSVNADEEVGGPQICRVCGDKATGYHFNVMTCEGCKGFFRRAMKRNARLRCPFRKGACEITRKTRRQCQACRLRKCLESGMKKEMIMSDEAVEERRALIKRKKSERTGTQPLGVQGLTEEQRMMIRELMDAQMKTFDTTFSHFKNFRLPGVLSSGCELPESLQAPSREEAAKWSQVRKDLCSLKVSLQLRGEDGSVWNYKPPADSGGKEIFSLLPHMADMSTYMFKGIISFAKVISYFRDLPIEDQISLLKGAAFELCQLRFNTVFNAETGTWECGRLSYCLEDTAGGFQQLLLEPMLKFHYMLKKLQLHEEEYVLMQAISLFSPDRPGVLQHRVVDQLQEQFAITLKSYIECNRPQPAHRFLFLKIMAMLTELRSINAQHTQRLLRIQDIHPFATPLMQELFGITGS
Cytochrome P450 1A2 (Homo sapiens), sequence (P05177 whole entry, looked up): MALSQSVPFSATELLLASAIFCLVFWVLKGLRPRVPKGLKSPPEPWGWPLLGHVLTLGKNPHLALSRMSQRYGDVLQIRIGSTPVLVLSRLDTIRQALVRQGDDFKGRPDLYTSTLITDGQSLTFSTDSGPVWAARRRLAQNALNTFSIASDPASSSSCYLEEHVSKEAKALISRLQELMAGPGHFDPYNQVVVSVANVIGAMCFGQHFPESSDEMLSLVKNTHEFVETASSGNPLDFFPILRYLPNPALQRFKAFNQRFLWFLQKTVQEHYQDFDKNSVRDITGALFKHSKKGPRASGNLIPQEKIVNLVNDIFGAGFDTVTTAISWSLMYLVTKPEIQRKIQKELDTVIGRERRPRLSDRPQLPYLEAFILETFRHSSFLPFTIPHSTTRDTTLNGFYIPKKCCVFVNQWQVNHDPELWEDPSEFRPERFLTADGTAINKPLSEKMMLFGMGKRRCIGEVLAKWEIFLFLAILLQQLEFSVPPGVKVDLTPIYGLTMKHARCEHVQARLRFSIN

CC(C)Cc1ccc([C@@H](C)C(=O)NS(C)(=O)=O)cc1
0.781: Z-AUC [1, 10]
inactive: Z-AUC [1] 1.32 | activity, negative = inhibition [2, 11] 3.44% | activity, negative = inhibition [2, 12] -5.62% | Potency (3D7) | Potency (7G8) | Potency (AA1029) | Potency (AS120) | Potency (ATS189) | Potency (ATS95) | Potency (C2A) | Potency (CP185) | Potency (CP191) | Potency (CP192) | Potency (CP194)
0.752: Z-AUC ([1]; measured here: PEO4 Z-AUC)

COc1ccc([C@@H]2CC(=O)c3c(O)cc(O[C@@H]4O[C@H](CO[C@@H]5O[C@@H](C)[C@H](O)[C@@H](O)[C@H]5O)[C@@H](O)[C@H](O)[C@H]4O)cc3O2)cc1O
0.67: Z-AUC ([1]; measured here: PEO4 Z-AUC)
0.305: Z-AUC [1, 10]
inactive: Z-AUC [1] -0.188

CN(C)CCOc1ccc(/C(=C(/CCCl)c2ccccc2)c2ccccc2)cc1
0.97: Z-AUC [1, 10]
0.656: Z-AUC ([1]; measured here: PEO4 Z-AUC)
inactive: Z-AUC [1] 0.623 | activity, negative = inhibition [2, 11] -4.58% | activity, negative = inhibition [2, 12] -0.289% | Potency (3D7) | Potency (AA1029) | Potency (AS120) | Potency (ATS189) | Potency (C2A) | Potency (CP185) | Potency (CP191) | Potency (CP192) | Potency (CP194)

COc1cc(C)c(/C=C/C(C)=C/C=C/C(C)=C/C(=O)O)c(C)c1C
inactive: Z-AUC [1] 0.967 | activity, negative = inhibition [2, 11] -5.12% | activity, negative = inhibition [2, 12] -0.604% | Potency (3D7) | Potency (7G8) | Potency (AA1029) | Potency (AS120) | Potency (ATS189) | Potency (ATS95) | Potency (C2A) | Potency (CP185) | Potency (CP191) | Potency (CP192) | Potency (CP194)
0.941: Z-AUC [1, 10]
1.13: Z-AUC ([1]; measured here: PEO4 Z-AUC)

Cc1ncc(C[n+]2csc(CCO)c2C)c(N)n1
inactive: outcome [3] | max response [4] -0.256% | outcome [5] | Potency [6] | outcome [7] | activity, negative = inhibition ([2]; at 12.8 µM (top of the series), parasite line A) 5.7% | activity, negative = inhibition ([2]; at 12.8 µM (top of the series), parasite line B) 7.59% | Potency (3D7) | Potency (7G8) | Potency (AA1029) | Potency (AS120) | Potency (ATS189) | Potency (ATS95) | Potency (C2A) | Potency (CP185) | Potency (CP191) | Potency (CP192) | Potency (CP194)

C[C@H]1O[C@@H](O[C@H]2[C@@H](O)C[C@H](O[C@H]3[C@@H](O)C[C@H](O[C@H]4CC[C@@]5(C)[C@H](CC[C@@H]6[C@@H]5C[C@@H](O)[C@]5(C)[C@@H](C7=CC(=O)OC7)CC[C@]65O)C4)O[C@@H]3C)O[C@@H]2C)C[C@H](O)[C@@H]1O
-1.92: Z-AUC [1, 10]
-1.33: Z-AUC ([1]; measured here: PEO4 Z-AUC)
inactive: Z-AUC [1] -1.16 | activity, negative = inhibition [2, 11] -10.9% | activity, negative = inhibition [2, 12] 10.4% | Potency (3D7) | Potency (AA1029) | Potency (AS120) | Potency (ATS189) | Potency (ATS95) | Potency (C2A) | Potency (CP185) | Potency (CP191) | Potency (CP192) | Potency (CP194)
active: Potency (7G8) 11.2 µM

C=CC[C@@H]1/C=C(\C)C[C@H](C)C[C@H](OC)[C@H]2O[C@@](O)(C(=O)C(=O)N3CCCC[C@H]3C(=O)O[C@H](/C(C)=C/[C@@H]3CC[C@@H](O)[C@H](OC)C3)[C@H](C)[C@@H](O)CC1=O)[C@H](C)C[C@@H]2OC
inactive: Z-AUC [1] 1.09
0.699: Z-AUC [1, 10]
active: Potency ([2]; parasite line A) 2 µM | Potency ([2]; parasite line B) 1.26 µM | Potency (3D7) 0.891 µM | Potency (7G8) 1 µM | Potency (AA1029) 2 µM | Potency (AS120) 1.41 µM | Potency (ATS189) 1 µM | Potency (ATS95) 2.24 µM | Potency (C2A) 0.251 µM | Potency (CP185) 0.891 µM | Potency (CP191) 1.26 µM | Potency (CP192) 3.79 µM | Potency (CP194) 4.26 µM
1.02: Z-AUC ([1]; measured here: PEO4 Z-AUC)

CC[C@H]1OC(=O)[C@H](C)[C@@H](O[C@H]2C[C@@](C)(OC)[C@@H](O)[C@H](C)O2)[C@H](C)[C@@H](O[C@@H]2O[C@H](C)C[C@H](N(C)C)[C@H]2O)[C@](C)(O)C[C@@H](C)CN(C)[C@H](C)[C@@H](O)[C@]1(C)O
inactive: Z-AUC [1] 1.04 | Potency (3D7)
1.23: Z-AUC ([1]; measured here: PEO4 Z-AUC)
active: Potency (7G8) 12.6 µM | Potency (AA1029) 4.47 µM | Potency (AS120) 5.01 µM | Potency (ATS189) 12.6 µM | Potency (ATS95) 7.94 µM | Potency (C2A) 4.47 µM | Potency (CP185) 5.01 µM
0.718: Z-AUC [1, 10]

COC1=C(OC)C(=O)C(C/C=C(\C)CC/C=C(\C)CC/C=C(\C)CC/C=C(\C)CC/C=C(\C)CC/C=C(\C)CC/C=C(\C)CC/C=C(\C)CC/C=C(\C)CCC=C(C)C)=C(C)C1=O
inactive: outcome [3] | max response [4] 5.89% | outcome [5] | Potency [6] | outcome [8] | outcome [7] | Z-AUC [1] -0.238 | activity, negative = inhibition [2, 11] -2.4% | activity, negative = inhibition [2, 12] 5.89% | Potency (3D7) | Potency (7G8) | Potency (AA1029) | Potency (AS120) | Potency (ATS189) | Potency (ATS95) | Potency (C2A) | Potency (CP185) | Potency (CP191) | Potency (CP192) | Potency (CP194)
0.209: Z-AUC ([1]; measured here: PEO4 Z-AUC)
-0.0279: Z-AUC [1, 10]

O=C(O)/C=C/c1ccccc1
inactive: outcome [3] | Potency [9] | max response [4] -1.31% | outcome [5] | Potency [6] | outcome [8] | outcome [7] | activity, negative = inhibition [2, 11] -6.43% | activity, negative = inhibition [2, 12] 4.85% | Potency (3D7) | Potency (7G8) | Potency (AA1029) | Potency (AS120) | Potency (ATS189) | Potency (ATS95) | Potency (C2A) | Potency (CP185) | Potency (CP191) | Potency (CP192) | Potency (CP194)

CC/C=C\C/C=C\C/C=C\CCCCCCCC(=O)O
inactive: outcome [3] | Potency [9] | max response [4] -1.87% | outcome [5] | Potency [6] | outcome [8] | outcome [7] | activity, negative = inhibition [2, 11] -1.47% | activity, negative = inhibition [2, 12] -1.74% | Potency (3D7) | Potency (AA1029) | Potency (AS120) | Potency (ATS189) | Potency (C2A) | Potency (CP185) | Potency (CP192) | Potency (CP194)

Cn1cc(NC(=O)c2cc(NC(=O)c3cc(NC=O)cn3C)cn2C)cc1C(=O)NCCC(=N)N
active: Potency ([2]; parasite line A) 8.91 µM | Potency ([2]; parasite line B) 11.2 µM | Potency (3D7) 10 µM | Potency (7G8) 0.316 µM | Potency (AA1029) 7.08 µM | Potency (AS120) 7.08 µM | Potency (ATS189) 11.2 µM | Potency (ATS95) 6.31 µM | Potency (C2A) 7.94 µM | Potency (CP185) 11.2 µM | Potency (CP191) 10 µM
